# S1P4 antagonist = blocks the human S1P4 receptor; S1P4-expressing cells, antagonist mode, reporter read-out; inhibition, % at 4.98 µM; 0.26% of 220,000 active; AID 1510; in the data active = inhibition above about 29%;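 note: 0% = wells stimulated with agonist and 100% = vehicle wells without agonist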
# HSF1 inhib = HSF1 inhibition | NIH3T3-HGL HSE-luciferase, MG132-induced, luminescence 8 h; stronger effect = lower value | 0.77% of 300,000 active | activity change, negative = inhibition, % at 7.5 µM (by protocol);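 active = more than half of replicate wells show activity change below -50%, luminescence cut by over half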;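 note: luciferase reports HSF-1 transcriptional activity via heat shock element; 0% = median of DMSO wells and -100% = zero luminescence signal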
# S1P4 ag = human S1P4 receptor agonism; 0.35% of 220,000 active; AID 1509; S1P4-expressing cell line, agonist reporter assay; O95977; activation, % at 4.98 µM; in the data active = activation above about 11%;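 note: 0% = DMSO vehicle and 100% = reference agonist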
# Hsp70 act = Hsp70 transcriptional activation, primary screen; HeLa Hsp70 promoter luciferase reporter, luminescence; scaled: vehicle 0, proteasome-inhibitor control 100%; activation, % at 10 µM; 0.04% of 200,000 active;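 active = activation above the mean across all tested compounds plus 3 SD, cutoff set per campaign, cut at about 5.5% in these data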;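 note: 100% = MG132 at 30 µM as the positive control and 0% = DMSO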
# HSF-1 act = increases HSF-1 driven luciferase reporter signal. NIH3T3-HGL HSF-1 luciferase reporter, MG132, 8 h; 100% = twice DMSO control signal. activation, % at 9 µM. 1.7% of 300,000 active. AID 504408;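 active = mean replicate activation of at least 50% with a set share of replicates each reaching 50%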;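 note: 0% = median of the neutral control wells and 100% = twice that signal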
# S1P3 antag = antagonists of human S1P3 receptor. 0.27% of 170,000 active. Q99500. CHO S1P3 NFAT-BLA reporter, FRET fluorescence, antagonist mode. inhibition, % at 4.98 µM;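 active = inhibition above the plate cutoff, the mean inhibition of test wells on that plate plus 3 SD, cut at about 28% in these data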;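 note: cells challenged with S1P at its EC80 of 0.8 µM; blue over green emission ratio from cleaved BLA substrate after 4 h stimulation; 0% = S1P-stimulated wells and 100% = unstimulated DMSO-only wells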
# Target sequence (Q99500 whole entry, looked up): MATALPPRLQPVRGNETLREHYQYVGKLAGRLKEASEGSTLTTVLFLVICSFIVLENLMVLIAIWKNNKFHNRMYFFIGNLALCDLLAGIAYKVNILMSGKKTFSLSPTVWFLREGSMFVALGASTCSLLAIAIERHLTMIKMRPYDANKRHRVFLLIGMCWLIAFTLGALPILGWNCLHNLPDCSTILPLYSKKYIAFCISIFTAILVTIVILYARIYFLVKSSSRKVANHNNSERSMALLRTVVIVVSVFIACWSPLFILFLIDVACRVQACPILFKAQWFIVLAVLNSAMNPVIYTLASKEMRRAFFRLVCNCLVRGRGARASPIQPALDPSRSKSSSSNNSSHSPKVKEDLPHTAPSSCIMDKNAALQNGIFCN
# * hit, by the source's call; / = no result given. Most compounds without a hit are left out; they make up all but 2.9% or so of the library.
SMILES,S1P4 antagonist,HSF1 inhib,S1P4 ag,Hsp70 act,HSF-1 act,S1P3 antag
Cc1ccc(C(C)C)c(OCC(=O)NC2CCN(C)CC2)c1,/,-6,/,/,-12,/
COc1ccccc1CCNC(=O)C1CCC(=O)N(C2CC2)C1 (stereo unspecified),/,-2,/,/,-13,/
O=C(Nc1ccccc1)c1ccc(NC(=O)C2CC2)cc1,/,27,/,/,54*,/
Cc1cc(C)c2cc(C(=O)N(C)C3CCN(C)CC3)[nH]c2c1,4,19,1,/,55*,4
O=C(CSc1nnc(Cc2ccccc2)o1)N1CCCC1,-2,-2,-1,0,-15,0
C/C(N)=C(/C#N)C(=O)CSc1nn(-c2ccc(Cl)cc2)c(=S)s1,-12,57,1,0,99*,7
CCc1c(C2(O)CCCCC2)[nH]c2ccc(C#N)cc12,/,-1,/,/,-13,/
O=C(NCCC(=O)N1CCC2(CC1)NCCc1[nH]cnc12)c1cccc(Cl)c1,/,-4,/,/,11,/
CCOc1ccc(S(=O)(=O)N(C)c2ccc(OCC(=O)NCCc3ccc(OC)cc3)cc2)cc1,1,-53*,-1,/,-63,-4
COc1cccc(NC(=S)N(CCC(C)C)C2CCN(C(C)=O)CC2)c1,/,-76*,/,/,-82,/
C/[N+]([O-])=C\C1C(=O)CC(C)(C)CC1=O,-11,-55*,0,0,-63,-33
CCOc1cc(Cl)c(S(=O)(=O)NCCCn2ccnc2)cc1Cl,/,-12,/,/,-15,/
CCCN1CCN(CCCNC(=O)c2ccc3c(Cl)c4c(nc3c2)CCCC4)CC1,/,112,/,/,160*,/
COc1ccc(-c2cn3cc(C)ccc3n2)cc1Br,-18,42,2,0,66*,9
COc1ccc(/C=N/NC(=O)c2ccc3c(c2)OCO3)cc1,/,-3,/,/,2,/
CN1C/C(=C\c2ccc(N3CCOCC3)cc2)C(=O)/C(=C/c2ccc(N3CCOCC3)cc2)C1,-10,67,0,0,133*,-16
O=C(Cc1ccon1)c1ccc(O)cc1O,/,11,/,/,50,/
CC(=O)c1cccc(N=Cc2c(O)c3ccccc3oc2=O)c1,/,74,/,/,106*,/
CC1C(=O)Nc2ccc(S(=O)(=O)NCCc3ccc(Cl)cc3)cc2NC1=O (stereo unspecified),/,2,/,/,14,/
Cc1cc2ncn(CC3CC3(Cl)Cl)c2cc1C (stereo unspecified),12,18,-2,0,4,-15
CC(C)NS(=O)(=O)c1ccc2c(c1)NCC2,-7,-10,1,0,16,-10
FC(F)(F)c1ccc(C2[C@H]3CN(Cc4cccnc4)[C@H](c4ccccc4)C34CC2(c2ccccc2)C4)cc1 (stereo partly specified),/,-3,/,/,-8,/
O=C(Nc1ccc(Br)cc1)c1cc2ccccn2n1,-13,35,-1,/,71*,-7
Cc1ccc(NC(=O)c2cnn(-c3ccccc3)c2C)cc1,/,37,/,/,72*,/
C=CCn1c(-c2cc3cccc(OC)c3o2)n[nH]c1=S,-23,1,-2,0,7,-15
SMILES,S1P4 antagonist,HSF1 inhib,S1P4 ag,Hsp70 act,HSF-1 act,S1P3 antag
O=C(/C=C/Nc1ccc(F)cc1)c1cccs1,0,32,0,0,65*,/
O=C(Nc1ccc(Cl)cc1)OCc1ccccn1,-20,42,1,0,57*,/
NC(=O)c1ccc(NC(=O)COC(=O)C2(c3ccccc3F)CCCC2)cc1,-12,3,0,0,-5,-22
COc1ccc2nc(NC(=O)CN3CCN(C)CC3)sc2c1,-6,-3,-1,0,19,-6
CC1CCCC/C1=N\Nc1ccc(S(N)(=O)=O)cc1[N+](=O)[O-] (stereo unspecified),12,44,4,0,68*,-1
CSCc1ccc(C(=O)NCc2ccc(C)cc2)cc1,-9,0,1,0,-10,-8
COc1cccc(N2CCN(C(=S)NCc3ccco3)CC2)c1,-8,31,0,0,55*,/
Cc1cccc2sc(NC(=O)[C@H](C)N3C(=O)C4CC=CCC4C3=O)nc12 (stereo partly specified),20,-56*,1,/,-68,0
Cn1c(SCc2ccccc2F)nc2cccnc21,-9,38,4,1,63*,-5
COc1ccc(CCNC(=O)c2ccc(N(C)S(=O)(=O)c3ccc(C)cc3)cc2)cc1,-7,-55*,1,0,-69,-3
COc1cccc(NC(=O)C(=O)NCCC2CCCCN2S(=O)(=O)c2ccccc2)c1 (stereo unspecified),/,20,/,/,32,/
CC(=O)c1cccc(NC(=O)c2ccc3ccccc3c2)c1,/,36,/,/,55*,/
Cc1cc(C)c(C)c(S(=O)(=O)ON2C(=O)c3ccccc3C2=O)c1C,-24,41,1,0,52*,/
CC1CC(C)CN(C(=O)c2ccc(CSc3nc4ccncc4[nH]3)cc2)C1 (stereo unspecified),19,-67*,0,0,-73,-3
S=C(NCCc1ccccc1)N1CCN(Cc2ccc(Cl)c(Cl)c2)CC1,1,-62*,1,0,-70,-7
C=CCn1c(COc2ccccc2)nc2ccccc21,/,8,/,/,11,/
Cc1ccc(O)c(NC(=O)c2cc(-c3ccccc3)on2)c1,/,65,/,/,96*,/
Cc1ccc(NC(=O)c2cnn(-c3ccccc3)c2C)c(C)c1,/,12,/,/,23,/
CN(C)S(=O)(=O)c1ccc(C(=O)OCCCN=C2NS(=O)(=O)c3ccccc32)cc1,-6,-67*,-1,0,-73,-12
C/C(=N\Nc1cccc2cccnc12)c1ccccn1,-15,15,-1,0,49,-8
Cc1nnnn1/C(=C\c1ccccc1)C(=O)OCC(=O)NC(C)(C)C,-2,27,0,0,15,24
CCn1c(O)c(N=NC(=O)c2cccs2)c2ccccc21,-12,19,1,0,63*,-5
CCc1ccc([C@@H]2C[C@H]3CN(Cc4ccccc4OC)C(=O)[C@]34CCCN24)cc1,-1,6,-3,0,2,-3
COc1ccc(CNC(=O)c2ccc(CS(=O)(=O)c3ccc(Br)cc3)o2)cc1,/,-68*,/,/,-74,/
C/C(=N\NC1=NCCN1)c1ccc(N)c([N+](=O)[O-])c1,-11,-72*,0,/,-75,-10
CC1=C(C(=O)Nc2ccccc2C)C(c2cccs2)NC(=S)N1 (stereo unspecified),-18,-51*,3,0,-62,-12
NS(=O)(=O)c1ccc(CCNS(=O)(=O)c2cccc3nsnc23)cc1,/,-6,/,/,-2,/
COc1ccccc1OCc1cc(C(=O)N2CCCC(OCc3cccnc3)C2)no1 (stereo unspecified),/,39,/,/,63*,/
